This is part of a sample that, as a whole, favours compounds with a hit. Of some 83,000 tested, about 20% had one in any assay.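 Cell lines were cultured in 96-well plates, exposed to a single compound concentration, and assessed for percent growth 48 hours later.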 A number with no mark means an inactive call. Activity calls are given as the source filed them. The calls were made as follows: active = growth percent below 10; inactive = the rest.

Some test systems named below: NCI-H23 lung; NCI-H226 lung; NCI-H322M lung; HOP-62 NSCLC; NCI-H460 lung; HOP-92 NSCLC; NCI-H522 lung; A549/ATCC NSCLC; 786-0 renal; COLO 205 colon.
Holding throughout (assay): NCI-60 one-dose screen, 48 h (100 = growth as untreated, 0 = no growth, -100 = all killed)
Conditions in all cases: 10 µM unless noted

With `C[C@H](NC(=O)c1ccc2c(-c3ccc(C(F)(F)F)cc3)cccc2c1)c1ccccn1`, the growth with NCI-H23 lung is 70.7%; in the assay on NCI-H226 lung, 28.3%; in the assay with NCI-H322M lung, 50.8%; in the assay with HOP-62 NSCLC it was 77.3%; in the assay with NCI-H460 lung, 42.5%; in the assay with HOP-92 NSCLC, 25.5%. Besides, the growth was 16.9% in the assay on NCI-H522 lung, 39.6% in the assay on A549/ATCC NSCLC, 44.3% in the assay with 786-0 renal and 61.6% in the assay on COLO 205 colon.

As for `O=C1/C(=C/c2cccc3c2OCO3)Cc2c(F)cc(Br)cc21`, the growth in the assay on NCI-H23 lung is 97.2%; in the assay with NCI-H226 lung it was 106%; with NCI-H322M lung, 113%; in the assay with HOP-62 NSCLC, 109%; in the assay on NCI-H460 lung it was 117%; in the assay on HOP-92 NSCLC, 123%. Besides, the growth in the assay with NCI-H522 lung is 104%; in the assay on A549/ATCC NSCLC, 111%; in the assay with 786-0 renal it was 107%; in the assay with COLO 205 colon it was 128%.

As to `N#CC1=C(c2ccco2)Nc2c(c(-c3ccccc3)nn2-c2ccccc2)C12C(=O)Nc1ccc(Cl)cc12` (stereo not given), the growth in the assay with NCI-H23 lung is 45.6%; in the assay on NCI-H226 lung, -9.04% (active); in the assay with NCI-H322M lung, 50.7%; with HOP-62 NSCLC it was -47.9% (active); with NCI-H460 lung it was 0.156% (active); with HOP-92 NSCLC, -0.851% (active). Moreover, the growth was 0.0636% (active) with NCI-H522 lung, -37.1% (active) in the assay on A549/ATCC NSCLC, -14.5% (active) in the assay on 786-0 renal and 79.6% with COLO 205 colon.

Take `COc1cc(CNC(=O)C[C@H](C)CCC=C(C)C)ccc1OCc1cn(-c2ccc(Cl)cc2Cl)nn1`: the growth in the assay with NCI-H23 lung is 56.6%; in the assay with NCI-H226 lung, 66.4%; in the assay with NCI-H322M lung, 95.2%; in the assay on HOP-62 NSCLC, 11.3%; in the assay with NCI-H460 lung it was 75.1%; in the assay with HOP-92 NSCLC it was -3.27% (active). Besides, the growth was 55.4% in the assay on NCI-H522 lung, 59.4% in the assay with A549/ATCC NSCLC, 38.9% in the assay with 786-0 renal and 105% in the assay on COLO 205 colon.

With `Nc1nn2c(-c3cc4cc(Br)ccc4oc3=O)ccnc2c1N=Nc1ccc(S(N)(=O)=O)cc1`, the growth in the assay on NCI-H23 lung was 50.6%; in the assay with NCI-H226 lung, 77.6%; in the assay with NCI-H322M lung, 78.3%; in the assay on HOP-62 NSCLC, 41.8%; with NCI-H460 lung, 52%; in the assay on HOP-92 NSCLC, 83.2%. Moreover, the growth with NCI-H522 lung was 93.3%; with A549/ATCC NSCLC it was 107%; with 786-0 renal, 86.1%; in the assay on COLO 205 colon it was 96.5%.

Regarding `COc1ccccc1/C=C/c1cccc(NC(=S)NCCCCN(C)C)c1`, the growth in the assay with NCI-H23 lung was -97.5% (active); in the assay with NCI-H226 lung, -71.5% (active); in the assay with NCI-H322M lung, -87.4% (active); with HOP-62 NSCLC, -51.1% (active); with NCI-H460 lung it was -74.2% (active); in the assay on HOP-92 NSCLC, -60.9% (active). The growth with NCI-H522 lung was -66% (active); in the assay with A549/ATCC NSCLC, -51.7% (active); with 786-0 renal it was -55.3% (active); in the assay with COLO 205 colon it was -68.2% (active).

For the compound `O=C(Cn1c(-c2ccccc2)nc2ccccc21)N=Nc1c(O)[nH]c2ccc(Br)cc12`, the growth with NCI-H23 lung was 3.3% (active); with NCI-H226 lung, -59.9% (active); in the assay on NCI-H322M lung, -6.14% (active); in the assay on HOP-62 NSCLC, -68.1% (active); in the assay with NCI-H460 lung, -29.9% (active); in the assay on HOP-92 NSCLC, -60.6% (active). The growth in the assay on NCI-H522 lung was 29.5%; in the assay with A549/ATCC NSCLC, 8.52% (active); with 786-0 renal it was -56.2% (active); with COLO 205 colon, -66.9% (active).

Take `CC(C)C[C@H](NC(=O)[C@@H]1CCCCCCCCCCC(=O)N[C@@H](CC(=O)N2CCC[C@@H]2C2CCCC2)C(=O)N1)B(O)O`: the growth in the assay on NCI-H23 lung is -83.3% (active); in the assay with NCI-H226 lung, -33.3% (active); with NCI-H322M lung, -59.8% (active); with HOP-62 NSCLC, -14.7% (active); in the assay on NCI-H460 lung, 0.61% (active); with HOP-92 NSCLC, -63.2% (active). Moreover, the growth in the assay with NCI-H522 lung is -49.1% (active); in the assay on A549/ATCC NSCLC, 1.48% (active); with 786-0 renal, -43.8% (active); in the assay with COLO 205 colon, -64.6% (active).

Regarding `C#CCN(C)CCCOc1ccc(N(CC)C(=O)c2cc(C(C)C)c(O)cc2O)cc1Cl`, the growth in the assay on NCI-H23 lung was -5.94% (active); in the assay with NCI-H226 lung, -13.8% (active); with NCI-H322M lung, 23.4%; with HOP-62 NSCLC it was 26%; with NCI-H460 lung it was -52.4% (active); in the assay with HOP-92 NSCLC it was -44.6% (active). Also, the growth is -14.9% (active) in the assay with NCI-H522 lung, 15.9% in the assay with A549/ATCC NSCLC, 21.6% with 786-0 renal and 4.62% (active) with COLO 205 colon.

With `Cc1cccc(C)c1Nc1nnc(-c2c[nH]c3ccccc23)o1`, the growth is 88.8% in the assay on NCI-H23 lung; 78.9% in the assay with NCI-H226 lung; 98% with NCI-H322M lung; 83.1% with HOP-62 NSCLC; 99.7% with NCI-H460 lung; 89.9% in the assay on HOP-92 NSCLC. For the same compound, the growth in the assay on NCI-H522 lung is 89.4%; with A549/ATCC NSCLC, 98.1%; in the assay on 786-0 renal, 105%; in the assay on COLO 205 colon it was 110%.

As for `NC(=O)c1ccc(-c2ccc3ncnc(N4CCc5cc(F)c(Cl)cc54)c3c2)cn1`, the growth was 70.9% in the assay on NCI-H23 lung; 83.3% in the assay with NCI-H226 lung; 24.1% with NCI-H322M lung; 99.9% in the assay on HOP-62 NSCLC; 79.6% with NCI-H460 lung; 15.4% in the assay with HOP-92 NSCLC. For the same compound, the growth with NCI-H522 lung was 94.1%; with A549/ATCC NSCLC it was 63%; in the assay with 786-0 renal, 66.5%; in the assay on COLO 205 colon it was 47.9%.

On to `COc1cc(CNC(=O)C[C@H](C)CCC=C(C)C)ccc1OCc1cn(-c2cccc(C(F)(F)F)c2)nn1`, for which the growth is 79.4% in the assay on NCI-H23 lung; 72.3% with NCI-H226 lung; 90.1% in the assay with NCI-H322M lung; 88.8% in the assay with HOP-62 NSCLC; 14.6% with NCI-H460 lung; 86.1% in the assay on HOP-92 NSCLC. Further, the growth was 83.1% in the assay with NCI-H522 lung, 42.6% with A549/ATCC NSCLC, 93% in the assay on 786-0 renal and 74.2% in the assay with COLO 205 colon.

Source of the values: PubChem BioAssay (NCI).
